Source: PubChem BioAssay AID887 (National Center for Advancing Translational Sciences (NCATS), 2007)
Where “and” joins values, the source holds several entries; their conditions need not be identical. Equal entries are not always repeated. About 1,100 (1.5%) of roughly 74,000 compounds were called active. Roughly 5% stayed inconclusive and do not appear here. Calls follow the shape of the dose curve; as a rule, active = well fitted inhibition curve with a large enough effect; inconclusive = small, poorly fitted or top-dose-only effect; inactive = no such curve, though single readings can be large or run the other way. The entries come from a sample that favours actives as a whole.

target: Polyunsaturated fatty acid lipoxygenase ALOX15 (Homo sapiens) (UniProt P16050); assay: qHTS Assay for Inhibitors of 15-hLO (15-human lipoxygenase); settings: purified 15hLO-1, xylenol orange hydroperoxide absorbance; series mostly up to 57.1 µM; activity change, negative = inhibition: at the top concentration; also: nearly all actives have a fitted effect of over 55% in size
Excerpt: Assay Overview: NIH Molecular Libraries Screening Centers Network [MLSCN] NIH Chemical Genomics Center [NCGC] MLSCN Grant: MH081283-01A1 PI Name: Holman, T.R., University of California, Santa Cruz Human lipoxygenase 15hLO-1 is a member of the closely related lipoxygenase family of enzymes which catalyze the site-specific oxidation of arachidonic acid to various hormone precursor molecules and as such is a candidate for drug development in a variety of disease areas, such as cancer and inflammation. Inhibition of 15hLO-1 activity was screened by utilizing arachidonic acid as a substrate. The extent of hydroperoxide product formation was measured by a secondary chromogenic reaction in which xylenol orange (XO, Sigma-Aldrich, cat. number 39,818-7) reacts with the ferric ions produced from the reaction between the hydroperoxide and ferrous ions. The Fe(III)-XO complex is characterized with red-shifted absorbance at 560 nm. A purified preparation of human 15hLO-1 was supplied by Professor Ted Holman, University of California, Santa Cruz.
Assay Protocol: Buffer: 25 mM Hepes pH 7.5, 0.01% Triton X-100. Reagents/Controls: Buffer in columns 3 and 4 as negative control (no enzyme). Substrate solution: 50 uM arachidonic acid (Sigma-Aldrich, St. Louis, MO) final concentration dispensed throughout the plate. Enzyme: 40 nM 15hLO-1 final concentration in columns 1, 2, 5-48. Column 1 is neutral (100% activity). Column 2 contained pin-transferred titration of NDGA (nordihidroguaiaretic acid, Sigma-Aldrich, N 5023, top concentration 10 mM in DMSO, then 1:2 dilution in duplicate). (Dilution factor: 23 nL into 4 uL.) Chromogenic detection reagent (divalent iron/xylenol orange, Fe-XO): 200 uM xylenol orange plus 300 uM ferrous ammonium sulfate prepared freshly in 50 mM sulfuric acid. Assay Steps: Three uL of enzyme were dispensed to 1536-well Greiner black clear bottom plates. Compounds and controls (23 nL) were transferred via Kalypsys PinTool. The plates were incubated for 15 min at room temperature, and then 1 uL of substrate solution was added to start the reaction. After room temperature incubation for 6 minutes, 4 uL of Fe-XO solution was added to each well followed by a short spin (1000 rpm, 15 sec) and the plates were then incubated for 30 min. The absorbance at 405 and 573 nm were measured using ViewLux (Perkin-Elmer) High-throughput CCD imager and absorbance protocol settings. The 573-to-405 absorbance ratio was used to compute reaction progress.
% is scaled to controls: 0 for no effect and ±100 for the full control effect; potency is read from the fitted curve at half-maximal effect.

Chain of Polyunsaturated fatty acid lipoxygenase ALOX15 (Homo sapiens) (P16050 whole entry, looked up): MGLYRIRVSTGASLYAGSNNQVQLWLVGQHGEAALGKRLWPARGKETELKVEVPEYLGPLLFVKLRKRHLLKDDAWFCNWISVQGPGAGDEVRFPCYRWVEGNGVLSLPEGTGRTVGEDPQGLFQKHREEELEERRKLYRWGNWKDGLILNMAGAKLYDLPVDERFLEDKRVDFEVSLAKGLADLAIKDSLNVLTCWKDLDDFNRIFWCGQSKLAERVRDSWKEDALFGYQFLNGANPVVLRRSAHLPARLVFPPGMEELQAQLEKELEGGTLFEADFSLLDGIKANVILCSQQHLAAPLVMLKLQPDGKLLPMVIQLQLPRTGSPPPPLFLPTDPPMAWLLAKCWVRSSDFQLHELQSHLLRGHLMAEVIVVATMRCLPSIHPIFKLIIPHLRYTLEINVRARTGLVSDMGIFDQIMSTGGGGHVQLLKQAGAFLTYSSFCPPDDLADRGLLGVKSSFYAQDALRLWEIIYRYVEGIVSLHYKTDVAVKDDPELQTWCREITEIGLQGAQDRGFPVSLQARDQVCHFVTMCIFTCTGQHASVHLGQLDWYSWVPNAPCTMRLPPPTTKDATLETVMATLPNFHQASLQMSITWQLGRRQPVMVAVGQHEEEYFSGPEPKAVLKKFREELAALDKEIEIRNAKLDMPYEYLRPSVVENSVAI

Activity change, negative = inhibition, inactive:
CC(=O)OC1CCC2(O)CC1(C)CCC1C2CC1(C)C (stereo not given) -1.5%
Oc1ccc(-c2csc(Nc3cccnc3)n2)cc1 -7.34%
Cc1ccc(-c2nc(CS(=O)CC(=O)N3CCN(c4ncccn4)CC3)c(C)o2)cc1 (stereo not given) -6.88%
NC1(C(=O)OCc2ccccc2)CCCC1 -11.8% [at 11.4 µM]
COc1ccc(/C=C/NC(=O)Cc2ccc(OC)c(OC)c2)cc1 4.24% [at 11.4 µM] and -3.82% [at 11.4 µM]
C/C=C(/C)C(=O)OC1Cc2c(ccc3ccc(=O)oc23)OC1(C)C (stereo not given) -11.6%
CC(=O)Oc1c2c(c3c(c1CC=C(C)C)O[C@@]14C(=CC5CC1C(C)(C)OC4(C/C=C(\C)C(=O)O)C5=O)C3=O)OC(C)(CCC=C(C)C)C=C2 (stereo not given in full) -15.5%
COC(=O)[C@@H]1CC[C@H](C)[C@@H](c2ccc(C)cc2)N1C(=O)c1ccc(/C=N\OC[C@@H](O)COCc2ccco2)cc1 -2.65% [at 11.4 µM]
CO/N=C\[C@@H](C)[C@H](OCc1ccccc1)C(C)C 6.43% [at 11.4 µM]
C#CCC(C(=O)OC)(C(=O)OC)C(C[N+](=O)[O-])c1ccccc1 (stereo not given) -3.59% [at 11.4 µM]
CCCCc1nc2ccccc2c(=O)n1NC(=O)c1c(O)c2cccc3c2n(c1=O)CC3 15.9%
O=C(NCc1ccccn1)c1cc2ccccc2oc1=O 4.58%
CN1CCCC1CCO[C@@](C)(c1ccccc1)c1ccc(Cl)cc1 (stereo not given in full) -10.4%
CN(CCOc1ccc(CC2SC(=O)NC2=O)cc1)c1ccccn1 (stereo not given) 1.32%
C/C(CCN1CCCCc2nc(C)c(C)cc21)=N\O[C@@H](C)c1cn([C@@H]2COC[C@@H]2O)nn1 3.97% [at 11.4 µM]
CO[C@H]1COC(=O)[C@@H](C)NC(=O)C/C=C\[C@@H](C)[C@H](OC)COC(=O)C/C=C\[C@@H]1C -1.15% [at 11.4 µM]
CN1CCN(c2ccc(NC(=O)COc3ccc(Cl)cc3Cl)cc2)CC1 -10.2%
c1ccc(CSc2nnc(-c3ccco3)n2Cc2ccccc2)cc1 -5.84%
CC(=O)N1CCC2(CC1)CCN(c1ccncc1)CC2 5.31%
C=C1C(=O)C23C(O)C1CCC2[C@]12COC3(O)C(O)C1C(C)(C)CC[C@H]2O (stereo not given in full) 0.681%
C=CCn1c(=O)c2ccccc2n2c(SCC(=O)N3CCCc4ccccc43)nnc12 -27.3%
COc1ccc(C(=O)n2nc(-c3ccc(C)cc3)nc2N)cc1OC 8.21%
CC(C)C(c1nnnn1CCc1ccccc1)N1CCN(C(=O)c2ccco2)CC1 (stereo not given) 4.74%
Cc1ccc(C2CC(c3cccc(C)c3)n3nc(N)nc3N2)cc1 (stereo not given) 12%
O=C(O)c1ccc(Cl)c(S(=O)(=O)Nc2ccccc2Cl)c1 -1.82%
Clc1ccc(CSc2nnc([C@@H]3CCCN3)o2)cc1 2.51%
O=C(Oc1cc(OC(=O)c2ccccc2)c2c(c1)OC(c1ccc(OC(=O)c3ccccc3)c(OC(=O)c3ccccc3)c1)[C@@H](OC(=O)c1ccccc1)C2)c1ccccc1 (stereo not given in full) -3.99%
COc1c(C(C)C)oc2cc3oc(=O)ccc3cc12 1.8%
C=C1C([C@@]2(C)C(OC(C)=O)CC(=O)O[C@@](C)(COC(C)=O)C2CC(=O)OC)C(OC=O)C(OC(=O)C(O)C(C)CC)[C@]2(C)C(c3ccoc3)CC(=O)C12O (stereo not given in full) -4.84%
Cc1nnc(SCC(=O)N2CCc3ccccc32)n1-c1ccccc1 2.3%
CO[C@@H]1COC(=O)C/C=C\[C@H](C)[C@@H](NS(=O)(=O)c2ccc(C)cc2)COC(=O)C/C=C\[C@@H]1C 7.8% [at 11.4 µM] and 8.79% [at 11.4 µM]
Oc1c(Br)cc(CN(Cc2cc(Br)c(O)c(Br)c2)C2CCCCC2)cc1Br 11.3% [at 11.4 µM]
CCn1c(SCC(=O)Nc2nc3ccc(OC)cc3s2)nnc1-c1ccoc1C -5.95%
Cc1cccc(C(=O)O)c1[N+](=O)[O-] 2.6%
CCOc1ccc2nc(N3CCCN(C(=O)Nc4ccccc4C)CC3)c(C#N)cc2c1 -9.41%
N#Cc1ccc(COC(=O)Cn2nnc(-c3ccccc3)n2)cc1 -11.8%
CC(C)C(N)C(=O)OCCOCn1cnc2c(=O)[nH]c(N)nc21 (stereo not given) 13.5%
COC(=O)Nc1c(C)n(C)n(-c2ccccc2)c1=O 6.02%
CCC1(C)CC(=O)NC1=O (stereo not given) -0.342%
COc1ccc(C(=O)NC(=O)CSc2nnc(-c3ccco3)n2-c2ccccc2)cc1 8.82%
COc1ccc(C2CC(=O)c3c(O)cc(OC4OC(COC5OC(C)C(O)C(O)C5O)C(O)C(O)C4O)cc3O2)cc1O (stereo not given) -2.78% [at 25.6 µM]
CO[C@H]1COC(=O)CCC[C@@H](C)[C@H](OC)COC(=O)[C@@H](C)NC(=O)C/C=C\[C@@H]1C -1.39% [at 11.4 µM]
O=C1OCCC=C1[C@@H](O)CCc1ccccc1 9.13% [at 11.4 µM]
CC1(C)C=CC(=O)[C@]2(C)C1CC(=O)[C@]1(C)C2CC[C@@]2(C)C(c3ccoc3)OC(=O)C3OC321 (stereo not given in full) -3.65%
CCCc1[nH]nc2c1C(C1CC=CCC1)C(C#N)=C(N)O2 (stereo not given) -21%
CCCCOCCCNC(=O)c1ccccc1OCC 2.13% [at 11.4 µM]
CO[C@H]1COC(=O)C/C=C\[C@H](C)COC(=O)[C@@H](OCc2ccccc2)/C=C\[C@@H]1C 5.89% [at 11.4 µM]
CC(C)=CCC/C(C)=C/CO/N=C1/C[C@@H](O)[C@@H](O)[C@@H]2[C@@H]3C(=O)N(C(C)(C)C)C(=O)[C@H]3CC[C@H]12 -9.71% [at 11.4 µM]
C[C@H]1CC[C@H](C(=O)O)N[C@@H]1c1ccc(C#Cc2ccccc2)cc1 -4.38% [at 11.4 µM]
CCOc1ccc2[nH]c(=O)c(CN(Cc3nnnn3CCc3ccccc3)CC3CCCO3)cc2c1 (stereo not given) -10.3%
C=C(C)C1CC=C(C)C(O)C1 (stereo not given) -3.82%
CO[C@H]1COC(=O)[C@@H](OCc2ccccc2)/C=C\[C@H](C)[C@@H](OC)COC(=O)[C@H](OCc2ccccc2)/C=C\[C@@H]1C -2.96% [at 11.4 µM]
COc1ccccc1OCCNCC(O)COc1cccc2[nH]c3ccccc3c12 (stereo not given) -5.85%
CCOC(=O)N1CCN(CC(=O)Nc2cc(C)nn2-c2nc3ccccc3s2)CC1 8.06%
CCOc1ccc2[nH]c(=O)c(CN(Cc3nnnn3Cc3ccccc3)CC3CCCO3)cc2c1 (stereo not given) 7.24%
CCCN(C/C=C\I)[C@@H]1CCc2cccc(O)c2C1 1.31% [at 25.6 µM]
CCOC(=O)N/N=C1/C[C@@H](O)[C@@H](O)[C@@H]2[C@@H]3C(=O)N(CC)C(=O)[C@H]3CC[C@H]12 0.206% [at 11.4 µM]
Nc1nc2nc(Cl)[nH]c2c(=O)[nH]1 1.53%
Cc1nc2ccccc2c(=O)n1CCCn1ccnc1 17.1%
O=C(CSc1nnc2scc(-c3ccc(F)cc3)n12)NCc1ccco1 3.22%
CCOCCCN1C(=O)CN(C2CCCCC2)C(=O)C1c1ccc(OCC)c(OC)c1 (stereo not given) 2.68%
CCC(CCC(C)C1CCC2C3CC=C4CC(O)CC[C@@]4(C)C3CC[C@@]12C)C(C)C (stereo not given in full) -3.31%
Cn1c(=O)n2n(c1=O)[C@H]1[C@H](O)[C@H]3O[C@H]3C(=O)[C@H]1CC2 -1.89% [at 11.4 µM]
CCCCCCCCCc1ccc(OCCOCCOCCOCCOCCOCCOCCOCCOCCO)cc1
CC1C(O)CC2C(C(=O)O)=CO[C@@H](O[C@H]3OC(CO)C(O)C(O)C3O)C21 (stereo not given in full) 9%
C[C@@H]1O[C@@H](OC[C@H]2O[C@@H](Oc3c(-c4cccc(O)c4O)oc4cc(O)cc(O)c4c3=O)[C@H](O)[C@@H](O)[C@@H]2O)[C@H](O)[C@H](O)[C@H]1O -3.77% [at 25.6 µM]
CC(C)CN1CCc2nc(-c3ccccc3)c3c(c2C1)COC(C)C3 (stereo not given) -12.9% [at 11.4 µM]
CCn1c(SCC(=O)NCC2CCCO2)nc2cc(S(=O)(=O)N3CCCCC3)ccc21 (stereo not given) 4.12%
Cc1ccnc(N2CCC(C(=O)NC3CCCCCC3)CC2)n1 -1.73%
C/C(CCN1CCc2nc(-c3ccccc3)c(-c3ccccc3)cc2C1)=N\O[C@@H](C)c1cn([C@@H]2COC[C@@H]2O)nn1 0.588% [at 11.4 µM]
CC(C)CO/N=C1/C[C@@H](O)[C@@H](O)[C@@H]2[C@@H]3C(=O)N(C[C@@H]4CCCO4)C(=O)[C@H]3CC[C@@H]12 9.84% [at 11.4 µM]
CC(=O)OCC1OC(C#CCCCc2ccccc2)C=CC1OC(C)=O (stereo not given) -1.12% [at 11.4 µM] and 1.25% [at 11.4 µM]

Potency, active:
CCOC(=O)c1sc(=S)n2c1[nH]c(=O)c1ccc(C(=O)OC)cc12 10 µM
C=CC(=O)c1ccc2ccccc2c1 12.6 µM
O=C(CSc1nc2[nH]ncc2c(=O)n1-c1ccccc1)N1CCCc2ccccc21 15.8 µM
COc1ccc(-c2nnc(SC(=O)N3c4ccccc4Sc4ccccc43)o2)cc1 3.16 µM
CCCCn1c(SCC(=O)NCC2CCCO2)nc2ccc(N3CCOCC3)cc2c1=O (stereo not given) 12.6 µM
COCCCn1c(CCC(=O)O)ccc1-c1ccc(F)cc1 15.8 µM
Cc1c(NC(=O)C(C)OC(=O)c2cc3c4ccccc4n(C)c3s2)c(=O)n(-c2ccccc2)n1C (stereo not given) 31.6 µM
Cc1ccnc(-n2sc3ccccc3c2=O)n1 20 µM
N#Cc1ccccc1-n1c(N)c(C(=O)N2CCCC2)sc1=S 20 µM
CC[C@@H]1Cc2cc(O)ccc2C2=C1c1ccc(O)cc1C[C@H]2CC 10 µM
O=C(CSc1nnc(-c2ccco2)n1-c1ccccc1)NCCc1ccccc1 6.31 µM
CC(C)C1=CC2=CC[C@@H]3[C@](C)(CO)CCC[C@]3(C)C2CC1 (stereo not given in full) 1.58 µM
CCCCc1nc2ccccc2c(NC(=O)CN2CCN(C)CC2)c1CCC 15.8 µM
